Shown are actives, neighbours in structure and some others; about 2.3% of the full set was active somewhere.
Tau fibril ThT: inhibitors of human tau fibril formation, thioflavin T binding; P10636; recombinant tau K18 P301L, heparin-induced fibrillization, ThT fluorescence; Potency, µM (series often up to 57.4 µM), for the others: top-dose activity, negative = inhibition, hits mostly inhibitors; 2.1% of 270,000 active; AID 1460; note: potency is the fitted concentration of half-maximal effect; nearly all actives have a fitted effect of over 55% in size
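In this qHTS, human K18 P301L tau is incubated with compound and heparin for 6 hr at 37 C, and Thioflavin T fluorescence then reports fibril load.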
FBPA coupling cs: inhibits coupling enzyme system, counter-screen for aldolase hits | coupling enzyme system counterscreen, AmpLite Red fluorescence | activity change, negative = inhibition, % at 58.2 µM, hits read low | 0.67% of 290,000 active | AID 2472; in the data active = activity change below about -30%
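Coupling enzymes only (glyceraldehyde-3-phosphate) + compound, at 57.5 uM final, 10 min RT; add substrate/coupling/AmpLite Red mix, 20 min RT; fluorescence ex 525/em 598 nm. Actives flag coupling-system interference.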
Tau fluor counter: counter-screen for tau fibril formation inhibitors; tau K18 P301L (four-repeat tau fragment) Alexa594 fluorescence, heparin fibrillization; Potency, µM (series often up to 57.7 µM), for inactives: at the highest dose activity change, negative = decrease; 0.93% of 280,000 active; AID 1463; note: potency is the fitted concentration of half-maximal effect; nearly all actives have a fitted effect of over 55% in size
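Human K18 P301L tau (15 uM unlabeled plus 0.24 uM Alexa 594-labeled, final) in 100 mM sodium acetate pH 7 was mixed with compound and 20 uM heparin and incubated 6 hr at 37 C.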
Tau FP inhib: inhibitors of human tau fibril formation. Potency, µM (series often up to 57.7 µM), for inactives: at the highest dose activity, negative = inhibition, actives largely listed as inhibitors. K18 P301L tau heparin fibrillization, Alexa594 FP, 6 h. 0.39% of 280,000 active; note: potency is the fitted concentration of half-maximal effect; nearly all actives have a fitted effect of over 55% in size
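K18 P301L tau (15 uM unlabeled/0.24 uM Alexa 594-labeled, final) + compound + heparin 20 uM final; 100 mM NaOAc pH 7; 6 hr 37 C; ThT 30 uM final added, 1 hr RT; FP ex 555/em 632 nm.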
USP1 inh: blocks the human USP1/UAF1 deubiquitinase complex. Potency, µM (highest dose often 57.1 µM), without a hit: top-dose activity change, negative = inhibition, hits mostly inhibitors. O94782. 0.23% of 390,000 active. recombinant USP1/UAF1, Ub-Rhodamine cleavage fluorescence; note: potency is the fitted concentration of half-maximal effect; nearly all actives have a fitted effect of over 60% in size
Target sequence (O94782 whole entry, looked up): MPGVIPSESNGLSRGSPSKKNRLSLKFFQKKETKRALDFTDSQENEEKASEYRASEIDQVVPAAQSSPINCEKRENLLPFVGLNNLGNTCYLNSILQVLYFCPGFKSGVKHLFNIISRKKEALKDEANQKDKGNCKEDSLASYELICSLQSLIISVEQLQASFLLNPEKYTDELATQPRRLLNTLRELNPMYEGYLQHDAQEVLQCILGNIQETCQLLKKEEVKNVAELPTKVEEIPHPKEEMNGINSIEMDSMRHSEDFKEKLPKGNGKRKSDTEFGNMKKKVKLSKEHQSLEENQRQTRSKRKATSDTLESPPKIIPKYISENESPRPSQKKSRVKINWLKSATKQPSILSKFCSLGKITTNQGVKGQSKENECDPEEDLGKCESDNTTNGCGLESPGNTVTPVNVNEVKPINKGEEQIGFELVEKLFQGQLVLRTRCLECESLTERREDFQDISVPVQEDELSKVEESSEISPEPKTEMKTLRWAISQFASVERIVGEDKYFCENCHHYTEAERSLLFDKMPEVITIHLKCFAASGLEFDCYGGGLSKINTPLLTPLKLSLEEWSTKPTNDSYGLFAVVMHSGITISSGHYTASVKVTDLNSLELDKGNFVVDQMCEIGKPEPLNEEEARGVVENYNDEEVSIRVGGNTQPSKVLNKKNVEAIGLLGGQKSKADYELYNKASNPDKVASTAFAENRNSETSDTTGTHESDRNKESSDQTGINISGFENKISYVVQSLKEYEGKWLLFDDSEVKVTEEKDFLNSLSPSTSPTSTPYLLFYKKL
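1 nM enzyme complex + cpd, 15 min RT; start with Ub-Rho 150nM final; kinetic fluorescence ex 480/em 540, 6 reads q60 s. Buffer 50mM HEPES pH 7.8, 0.5mM EDTA, 0.1 mg/ml BSA, 1mM TCEP, 0.01% Tween-20.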
An asterisk follows results filed as active; u = inconclusive; x = not tested or not shown; ! = a repeat was not active; [ ] = another dose, or the depositor's remark. Unless noted, calls come from the whole dose curve; as a rule, active = well fitted curve in the direction sought with a large enough effect; inconclusive = small, poorly fitted or top-dose-only effect, or another doubt; inactive = no such curve, though single readings can be large; an effect the other way counts as inactive or inconclusive. % is set by controls: 0 for no effect and ±100 for the full control effect.

SMILES | Tau fibril ThT | FBPA coupling cs | Tau fluor counter | Tau FP inhib | USP1 inh
CCN(CC)CCCCn1c(-c2ccccc2)nc2c(NCCOC)nc(C)nc21 | 4% | 4 | 5% | 6% | x
CCOc1cccc(C(=O)Nc2nc3c(s2)CC(C(C)(C)C)CC3)c1 (configuration not stated) | -2% | x | -3% | -8% | -1%
Cc1ccc(NNC(=O)C(O)(c2cccc(C(F)(F)F)c2)c2cccc(C(F)(F)F)c2)cc1 | -18% | -7 | 13µM*[quencher] | 1% | -20%
Cc1ccc2nc(/C(C#N)=C\c3cc(O)ccc3[N+](=O)[O-])[nH]c2c1 | 16µM* | 3 | -27% | 14% | -15%
COc1ccc2c(c1)C1=C(CC2)C(c2ccc(C)cc2)NC(=S)N1 (configuration not stated) | u | -3 | -30% | -4% | 1%
O=[N+]([O-])c1cccc(-c2csc(Nc3ccccc3)n2)c1 | u | -4 | 25µM*[quencher] | 13% | -6%
O=C(Nc1ccc(N2CCCC2)c(Cl)c1)c1ccc2c(c1)OCCO2 | x | x | x | x | -11%
N#C/C(=C\c1ccc(N2CCOCC2)o1)c1ccccc1 | 14µM* | -44* | u | u | u
CC1(OC(=O)C2CCCC2)C(=O)C=C2C=C(c3ccsc3)N(CCc3ccccn3)C=C2C1=O (configuration not stated) | 4µM* | -23 | -19%[11.6 µM] | u | -27%
CCCn1c(=N)n(CC(=O)OCC)c2ccccc21 | 12% | 9 | 6% | -4% | -1%
Cn1c(-n2cccc2)c(-c2c(-c3ccc(F)cc3)[nH]c3c2c(=O)n(C)c(=O)n3C)c(=O)n(C)c1=O | 6% | x | 5% | 6% | -30%
CC(C)C(NC(=O)c1ccccc1)C(=O)NC1CCCc2ccccc21 (configuration not stated) | x | x | x | x | -10%
Cn1cccc1C1C(C#N)=C(N)OC2=C1C(=O)CCC2 (configuration not stated) | u | -34* | -3% | -1% | -15%
CCc1cc[n+](-c2nc([O-])sc2C=O)cc1 | u | -38* | -28% | u | -14%
CC1CCCN(S(=O)(=O)c2ccc(C(=O)Nc3ccccc3-c3nc4ccccc4[nH]3)cc2)C1 (configuration not stated) | 6% | 0 | u | u | -5%
CCc1ccc(S(=O)(=O)/N=C2/C=C(Sc3ncn[nH]3)C(=O)c3ccccc32)cc1 | 4µM* | -58* | u | 11µM* | 1.8µM*
COc1ccc(-c2nc(-c3ccccc3)c(-c3cc([N+](=O)[O-])ccc3C)[nH]2)cc1OC | u | -17 | u | u | -14%
CCN(Cc1ccccc1)c1nc2c(S(=O)(=O)c3ccccc3)nnn2c2ccc(Cl)cc12 | -11% | x | -12% | -8% | 6%
CC(=O)N(C)c1ccc(NC(=S)Nc2cccc3ccccc23)cc1 | u | -36* | -24% | 4% | -18%
CCOc1ccc(NC(=O)N2CCN(c3nnc(C)c4c(C)n(-c5ccccc5)nc34)CC2)cc1 | -2% | x | 0% | -1% | -15%
O=C(Oc1ccc[nH]c1=O)c1ccc(F)cc1 | x | x | x | x | -22%
COCCn1c(=O)c(CCc2ccccc2)nc2cnc(N3CCOCC3)nc21 | x | -2 | x | x | x
CCCOC(=O)c1ccc(NC(=O)/C=C/c2cccs2)cc1 | 4% | -1 | 14µM*[quencher] | u | -12%
COC(=O)C1=C(C)N(Cc2ccc(C)cc2)C(=O)/C1=C\c1ccc(O)c(OC)c1 | 14µM* | -12 | u | u | -8%
Cc1nc2ccc(NC(=O)N3CCCCC3)cc2nc1C | -16% | -3 | -5% | -4% | -15%
SMILES | Tau fibril ThT | FBPA coupling cs | Tau fluor counter | Tau FP inhib | USP1 inh
Cc1[nH]n(-c2ccccc2)c(=O)c1N=Nc1nccs1 | 13µM* | -1 | -28% | 8% | -7%
O=c1[nH]c(=O)n(Cc2ccccc2)c2nc(-c3ccco3)cc(C(F)(F)F)c12 | -15% | 3 | -5% | 3% | 2%
COC(=O)c1cccc(NS(=O)(=O)c2ccc(OC)c(C(=O)N3CCOCC3)c2)c1C | x | 1 | x | x | -4%
Cc1cc(-c2ccccc2)nc(-c2ccccc2)c1C | 3.2µM* | -7 | -25% | 12% | -16%
Nc1c(-c2n[nH]c(=S)n2-c2ccc(Cl)cc2Cl)cnn1-c1ccccc1 | x | -1 | 7% | 3% | u
O=c1c2ccccc2nc(N/N=C/c2ccc(O)cc2)n1O | u | -1 | -21% | -2% | -15%
COc1ccccc1NC(=O)Cn1c(=O)n(CCC(=O)NCC2CCCO2)c(=O)c2cc(OC)c(OC)cc21 (configuration not stated) | -1% | x | -9% | -12% | 2%
CC(C)CNC(=O)CSc1n[nH]c(=O)n1CCc1ccccc1 | x | -1 | x | x | u
CN(C)c1ccc(CC2C(=O)Nc3ccccc32)cc1 (configuration not stated) | 32µM* | -39* | u | u | -20%
O=C1/C(=C\c2cc(Cl)c(O)c(Cl)c2)SC(=S)N1Cc1ccccc1 | x | 6 | x | x | 4µM*
CN1CCc2cccc3c2C1Cc1ccc(O)c(O)c1-3 (configuration not stated) | 18µM* | -6 | 28µM*[quencher] | 32µM* | -4%
CCCCN(CCCC)S(=O)(=O)c1ccc(NC(=O)c2ccc([N+](=O)[O-])cc2Cl)cc1 | -3% | -2 | u | u | -11%
CCSC(=O)N=Nc1ccc(O)cc1 | x | x | x | x | 32µM*
CCCN1C(=O)/C(=C/c2ccc(C)o2)NC1=S | 25µM* | -33* | -28% | u | x
c1coc(-c2nnc(-c3ccco3)nn2)c1 | x | -44* | x | x | 25µM*
COC(=O)c1c(-c2cccs2)csc1NC(=O)c1ccc(Cl)cc1 | 13µM* | x | -28% | u | -18%
O=C(Nc1nc2c(Cl)ccc(Cl)c2s1)C1CC1 | x | 1 | x | x | -26%
O=S(=O)(Cc1ccccc1)c1nnnn1C1CCCCC1 | 1% | -1 | -1% | -1% | x
CCc1ccc(NC(=O)CN2C(=O)c3ccccc3Sc3ccc(C(=O)N4CCCC4)cc32)cc1 | -2% | x | -12% | -2% | u
COc1ccc(/C=C/c2nc(N)nc(-c3ccccc3O)n2)cc1OC | u | 2 | u | 20µM* | -15%
COc1ccccc1N1CCN(S(=O)(=O)CCNC(=O)C(c2ccccc2)c2ccccc2)CC1 | -5% | x | -14% | 9% | -20%
CCCCc1ccc(NC(=S)NCc2cccc(OC)c2)cc1 | -10% | 1 | u | -14% | -12%

High-throughput results from PubChem BioAssay.
